Results reported in PubChem BioAssay (NCI).
This is part of a sample that, as a whole, favours compounds with a hit. Of some 83,000 tested, about 20% had one in any assay.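 Results are percent growth after 48 hours of single-concentration exposure. 100 means growth as in untreated cells, lower positive values show inhibition; negative values down to -100 show cell death.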 Active and inactive are the calls of the source. How the source made its calls: active means growth percent below 10; inactive means the rest.

Key:
Experiment in all cases: NCI-60 one-dose screen, 48 h (100 = growth as untreated, 0 = no growth, -100 = all killed)
Conditions in all cases: 10 µM
[1] = test system: DU-145 prostate
[2] = test system: K-562 leukemia
[3] = test system: MALME-3M melanoma
[4] = test system: MDA-MB-231 breast
[5] = test system: RXF 393 renal
[6] = test system: SF-268 CNS
[7] = test system: SF-295 CNS
[8] = test system: SF-539 CNS
[9] = test system: UACC-257 melanoma
[10] = test system: M14 melanoma

Measured: growth

CN1CCCN(Cc2ccc(C(=O)Nc3cccc(Nc4ccc5cc(O)ccc5n4)c3)cc2C(F)(F)F)CC1
active: [7] -68.5%
inactive: [1] 73.7% | [2] 14.8% | [3] 51% | [4] 34.9% | [5] 60.8% | [6] 62.5% | [8] 41.8% | [9] 59.8% | [10] 47.2%

CC1=C2C(=C[C@@](C)(COCOCCCl)[C@@H]2O)C(=O)[C@](C)(O)C12CC2
active: [1] -11.1% | [2] 8.32% | [3] -84.9% | [4] -44.7% | [5] -78.4% | [6] -9.66% | [7] -30.2% | [8] -65% | [9] -30.3% | [10] -16%

O=C(NC(=S)N1CCN(c2ncnc3c2cnn3-c2ccccc2)CC1)c1ccc(Cl)cc1
inactive: [1] 81.1% | [2] 61.5% | [3] 56.1% | [4] 57.1% | [5] 43.1% | [6] 41.2% | [7] 34.2% | [8] 11.2% | [9] 83.8% | [10] 79.9%

O=C(O)CCCCCCCCCCN1C(=O)/C(=C/c2cnc(-c3ccc(Cl)cc3)s2)SC1=S
active: [7] 8.83%
inactive: [1] 13.2% | [2] 22.1% | [3] 80.6% | [4] 48.9% | [5] 77.4% | [6] 49.4% | [8] 36.4% | [9] 87.6% | [10] 16.5%

CCCCCCCCCCCCCCCCCCCC(=O)NCCc1c[nH]c2ccc(OC(=O)NOCCOCCOCCOCCOCCOCCOCCOCCOCCOCCOCCOCCOCCOCCOCCOCCOCCOCCOCCOCCOCCOCCOC)cc12
inactive: [1] 21.4% | [5] 12% | [6] 16.5%
active: [2] 8.69% | [3] 8.02% | [4] -74.1% | [7] -28.5% | [8] -13.8% | [9] 6.88% | [10] -18.8%

N#Cc1c(NC(=O)c2ccc(C(F)(F)F)c(Cl)c2)sc2c1CCC(=O)C2
inactive: [1] 19.5%
active: [2] 0.454% | [3] -56.9% | [4] -87.5% | [5] -86.3% | [6] -22.7% | [7] -88.9% | [8] -87.6% | [9] -23.3% | [10] -68.8%

COc1ccc(N2N=C(c3ccc4c(c3)OCCO4)CC2c2cccc(NC(=O)CCCNS(=O)(=O)c3ccc(F)cc3)c2)cc1 (stereo not given)
inactive: [1] 91.5% | [2] 56% | [3] 79.7% | [4] 69.2% | [5] 68.1% | [6] 56.2% | [7] 65.2% | [8] 77.7% | [9] 88% | [10] 81.9%

O=C(c1ccc(O)cc1)C1[C@H](c2ccc(Br)cc2)[C@@H](c2ccccc2)NC12C(=O)Nc1ccc(Br)cc12 (stereo not given in full)
inactive: [6] 10.6% | [9] 49.1% | [10] 14.8%
active: [1] 9.58% | [2] 3.5% | [3] -49.3% | [4] -67.7% | [5] -62.9% | [7] -22.7% | [8] -17.8%

O=C(O)CCCCCCCCCCN1C(=O)/C(=C/c2cnc(-c3ccccc3)s2)SC1=S
inactive: [1] 80.4% | [2] 23.6% | [3] 103% | [4] 100% | [5] 116% | [6] 112% | [7] 83.3% | [8] 110% | [9] 101% | [10] 101%

CN1CCN(Cc2ccc(C(=O)Nc3cccc(Nc4ccc5cc(O)ccc5n4)c3)cc2C(F)(F)F)CC1
active: [1] -16.1% | [2] -55.8% | [3] -88.7% | [4] -55% | [5] -87.8% | [6] -26% | [7] -96.9% | [8] -95.5% | [9] -79.1% | [10] -40.2%

Cn1cc(-c2cc(N)n3nc(-c4c[nH]c5ccc(Br)cc45)cc3n2)c2cccnc21
active: [1] -92.5% | [2] -3.96% | [3] -92.4% | [4] -85.6% | [5] -85.2% | [6] -45.7% | [7] -91.9% | [8] -97.7% | [9] -84.3% | [10] -85.8%

O=C1Nc2cc(-c3ccc(NC(=O)c4cccc([N+](=O)[O-])c4)cc3)ccc2/C1=C/c1ccc[nH]1
inactive: [1] 67.7% | [2] 93.7% | [3] 98.7% | [4] 86.6% | [5] 83.7% | [6] 98.4% | [7] 83.5% | [8] 89.2% | [9] 97.1% | [10] 102%

Cc1ccc2nc3c(nc2c1)c1cc(I)ccc1n3CCN(C)C
active: [2] 4.47% | [3] 9.73%
inactive: [1] 13% | [4] 14.8% | [5] 29.8% | [6] 45.4% | [7] 17.3% | [8] 26.4% | [9] 41.9% | [10] 16.3%

Brc1ccc(/C=N/Nc2ncnc3sc4c(c23)CCN(Cc2ccccc2)C4)cc1
active: [10] -12.1%
inactive: [1] 47.2% | [2] 20.9% | [3] 38.7% | [4] 22.1% | [5] 66.7% | [6] 74.2% | [7] 58.7% | [8] 71.4% | [9] 56.7%

CN1CCN(c2ccc(C(=O)/C=C/c3cc(Br)ccc3F)cc2)CC1
inactive: [1] 44.8% | [3] 78.9% | [4] 26.9% | [5] 38.8% | [6] 88.6% | [7] 60.7% | [9] 73.8% | [10] 52.1%
active: [2] -35.5% | [8] 2.31%

N#Cc1c(NC(=O)c2ccc(C(O)(C(F)(F)F)C(F)(F)F)cc2)sc2c1CCC(=O)C2
inactive: [1] 15.5%
active: [2] -10.8% | [3] -92.5% | [4] -89.7% | [5] -89% | [6] -9.56% | [7] -97% | [8] -96.2% | [9] -61.6% | [10] -68%

COc1csc(/C=N/NC(=O)c2[nH]c3ccc(Br)cc3c2-c2ccccc2)c1
active: [1] 7.13% | [2] 4.06% | [4] 3.77% | [7] -10.2% | [8] -39.8%
inactive: [3] 30.9% | [5] 23.3% | [6] 23.5% | [9] 34.8% | [10] 11.5%

COc1ccc(/C(C)=N/N=C2C(=O)N(C)c3ccc(Br)cc32)cc1S(N)(=O)=O
inactive: [1] 86.1% | [2] 93.1% | [3] 64.2% | [4] 56.7% | [5] 57.4% | [6] 33.4% | [7] 47.4% | [8] 43.3% | [9] 83.1% | [10] 87.1%

COC[C@@H](CC(C)C)N=C1NC(=O)/C(=C/c2ccc3ncoc3c2)N1
inactive: [1] 22.6% | [2] 14.4% | [3] 32.5% | [4] 12.3% | [6] 22% | [7] 34.4% | [9] 11.5% | [10] 41%
active: [5] -8.35% | [8] -5.08%

O=C(c1ccccc1)n1ccc(-c2cc3cc(Br)ccc3oc2=O)n1
active: [9] 2.91% | [10] -4.71%
inactive: [1] 37.3% | [2] 19.9% | [3] 36.8% | [4] 32% | [5] 45.2% | [6] 36.5% | [7] 24.4% | [8] 10.5%

CO[C@H]1CSS[C@@H]1Cn1nc(-c2ccc(Oc3ccccc3)cc2)c2c(N)ncnc21
inactive: [1] 38.3% | [5] 18.6% | [6] 32.4% | [7] 35.4% | [8] 36.1%
active: [2] 7.28% | [3] -38.2% | [4] 9.69% | [9] -3.47% | [10] -93%

CC(=O)Nc1ccc(-n2cnc3cc(-c4ccc(O)cc4)ccc32)cc1C
inactive: [1] 60.8% | [2] 41.2% | [3] 58.9% | [4] 49.3% | [5] 43.4% | [6] 53.1% | [7] 52.8% | [8] 41.5% | [9] 61.2% | [10] 42.3%

CN1C(=O)/C(=C/c2nccs2)SC1=S
inactive: [1] 91.2% | [2] 66.8% | [3] 82.1% | [4] 87.5% | [5] 103% | [6] 104% | [7] 93.2% | [8] 95.4% | [9] 85.4% | [10] 87.2%

O=C(c1ccc(Cl)cc1)C1[C@H](c2ccccc2Br)[C@@H](c2ccccc2)NC12C(=O)Nc1ccc(Br)cc12 (stereo not given in full)
inactive: [1] 29.7% | [3] 50.1% | [6] 32.7% | [7] 14.9% | [8] 30.2% | [9] 10.3% | [10] 27.5%
active: [2] 6.68% | [4] 2.81% | [5] -26.1%

COc1cc(/C=N/NC(=O)c2ccc3nc(-c4ccc(Cl)cc4)[nH]c3c2)cc(OC)c1OC
active: [1] -28.7% | [2] -12.4% | [3] -92.8% | [4] -74.5% | [5] -84.3% | [6] -33.9% | [7] -73.7% | [8] -95.7% | [9] -47.7% | [10] -28%

O=C(c1ccc(O)cc1)C1[C@H](c2ccccc2Br)[C@@H](c2ccccc2)NC12C(=O)Nc1ccc(Br)cc12 (stereo not given in full)
inactive: [1] 70.2% | [2] 29.9% | [3] 78.7% | [4] 46.3% | [5] 55.3% | [6] 40% | [7] 26.6% | [8] 49.1% | [9] 65.4% | [10] 54.6%
